Source: PubChem (National Center for Advancing Translational Sciences (NCATS))
Compounds with a hit are over-represented: about 2.4% of the library has one in this group of screens.
PTHR1 agonist = qHTS for PTHR1 Agonists: Primary Screen | HEK293 GP2 PTHR1 cells, GloSensor cAMP luminescence, 1 h | AID 743266, 2014 | Potency, µM (doses to about 115 µM), inactives show top-dose activation, actives largely listed as activators | actives 0.075% (n = 410,000); further: potency means the concentration at half of the fitted maximal effect; nearly all actives have a fitted effect of over 55% in size
Target sequence (Q03431 whole entry, looked up): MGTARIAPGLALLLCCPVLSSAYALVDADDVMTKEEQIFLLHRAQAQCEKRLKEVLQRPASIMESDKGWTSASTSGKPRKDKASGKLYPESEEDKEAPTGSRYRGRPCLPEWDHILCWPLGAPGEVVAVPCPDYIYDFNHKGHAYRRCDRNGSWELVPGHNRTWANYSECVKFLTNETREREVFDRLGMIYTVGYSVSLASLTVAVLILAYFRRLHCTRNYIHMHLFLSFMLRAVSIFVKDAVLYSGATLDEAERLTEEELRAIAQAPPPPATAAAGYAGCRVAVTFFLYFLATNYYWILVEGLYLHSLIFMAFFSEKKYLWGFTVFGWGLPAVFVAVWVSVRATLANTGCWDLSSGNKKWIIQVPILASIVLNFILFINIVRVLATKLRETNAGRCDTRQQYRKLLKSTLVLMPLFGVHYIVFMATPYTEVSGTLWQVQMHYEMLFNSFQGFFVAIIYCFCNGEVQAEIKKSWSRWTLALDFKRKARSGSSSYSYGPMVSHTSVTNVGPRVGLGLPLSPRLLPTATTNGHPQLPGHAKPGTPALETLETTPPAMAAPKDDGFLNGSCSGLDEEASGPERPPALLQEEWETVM
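HEK-293-derived GP2 cells expressing PTHR1 and a GloSensor cAMP reporter, 3,000/well, plated overnight, given luciferin plus IBMX (each 0.5 mM as added) for 1 h at 37 °C, then compound for 1 h at 37 °C. Luminescence was read after 15 min at room temperature.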
TRHR PAM = qHTS for Small Molecule Agonists and Allosteric Enhancers of Human TRH Receptor: Primary Screen for Enhancers. enhancement, % at 2 µM. TRHR cells, fluo-8 calcium fluorescence, EC20 TRH enhancement. actives 0.66% (n = 360,000). AID 493056, 2011. Thyrotropin-releasing hormone receptor (Homo sapiens), P34981; in the data active means enhancement above about 30%; further: 0% is about no effect
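TRHR-expressing cells loaded with fluo-8 calcium dye were read kinetically (ex 480/em 530) during compound addition, then stimulated with an EC20 of TRH (10 nM final). Enhancement of the Gq-mediated intracellular calcium response was scored.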
TRHR ag = qHTS for Small Molecule Agonists and Allosteric Enhancers of Human TRH Receptor: Primary Screen for Agonists; Thyrotropin-releasing hormone receptor (Homo sapiens), P34981; TRHR cells, calcium flux fluo-8, FDSS agonist mode; activation, % at 2 µM; actives 0.18% (n = 360,000); AID 493084, 2011; in the data active means activation above about 30%; further: 0% is about no effect
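Fluo-8-loaded TRHR cells; 10 s baseline, compound added, kinetic Ca2+ fluorescence read 1/s, agonist mode.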
GLP1R cytotox = qHTS of GLP-1 Receptor Inverse Agonists: Cytotox Screen | HEK293 cAMP-luciferase reporter cells, luminescence, 24 h | Potency, µM (top dose mostly 38.3 µM), without a hit: at the top dose activity change, negative = inhibition, hits mostly inhibitors | actives 0.13% (n = 410,000) | AID 624418, 2012;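 further: loss of luciferase light is scored as toxicity; potency means the concentration at half of the fitted maximal effect; on the % scale 0 is the no-effect control and ±100 the full control effect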
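Step one: seed cells (200 cells/uL, DMEM with 10% Nu serum, 1% pen-strep). Step two: 12-hour incubation at 37 deg C. Step three: pin 23 nL compound, incubate 24 hr. Step four: add luciferase reagent, read luminescence 12 min later.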
GLP1R ag = qHTS of GLP-1 Receptor Agonists. Potency, µM (series often up to 45.6 µM), for inactives: at the top dose activation, actives largely listed as activators. Glucagon-like peptide 1 receptor (Homo sapiens), P43220. HEK293 GLP-1R CRE-luciferase, luminescence, 4-6 h; cells express a hypersensitive GLP-1R form. actives 0.007% (n = 380,000); further: potency means the concentration at half of the fitted maximal effect; % of control where 0% means no effect
GLP1R inv ag = qHTS of GLP-1 Receptor Inverse Agonists (Inhibition Mode); HEK293 GLP-1R CRE-luciferase, luminescence, 24 h; GLP-1R form is constitutively active; Potency, µM (top dose mostly 38.3 µM), without a hit: top-dose activity change, negative = inhibition, hits mostly inhibitors; actives 1.6% (n = 410,000); AID 624417, 2012; further: potency means the concentration at half of the fitted maximal effect; on the % scale 0 is the no-effect control and ±100 the full control effect; nearly all actives have a fitted effect of over 55% in size
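Readout was luciferase luminescence, measured 12 min after detection reagent at room temperature. Beforehand, GLP-1R reporter HEK293 cells had sat 12 h, then received compounds for 24 hr at 37 deg C.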
* = called active by the depositor; i = inactive; ? = inconclusive; / = no result given; [ ] = another dose, or the depositor's remark. Unless noted, the call rests on the fitted dose curve; in most records, active means well fitted curve in the direction sought with a large enough effect; inconclusive means small, poorly fitted or top-dose-only effect, or another doubt; inactive means no such curve, though single readings can be large; an effect the other way counts as inactive or inconclusive.

SMILES	PTHR1 agonist	TRHR PAM	TRHR ag	GLP1R cytotox	GLP1R ag	GLP1R inv ag
COc1ccc(S(=O)(=O)c2c(O)c3ccc(C(=O)Nc4ccccc4Cl)cc3[nH]c2=O)cc1	-15.5%	31.8*	0.7	-2.7%	-5.4%	13.6%
O=C1Nc2ccccc2Oc2cc(Oc3ccccc3)ccc21	-6.1%	-10.3	-0.7	-0.2%	/	29.3%
COc1ccc(N2CCN(C(C)C(=O)Nc3nnc(C)s3)CC2)cc1 (stereo not given)	i	32.2*	0.8	1.8%	-0.6%	2.4%
C/C(=N\NC(=O)CN1CCCCC1)c1ccccc1O	-0.4%	-2.4	0.7	-7.0%	19.2%	?
N#C/C(=C(/O)COC(=O)CSc1ccc2ccccc2c1)c1nc2ccccc2[nH]1	-7.0%	-10.0	0.4	?	-16.5%	7.94µM*
COc1ccc(N(Cc2cccs2)C(=O)COc2ccc([N+](=O)[O-])cc2)cc1	-25.8%	-6.6	0.6	3.1%	/	?
COc1cc(Cl)c(C)cc1Nc1c2c(nc3ccccc13)CCC2	-1.0%	0.8	-0.4	?	/	11.2µM*
O=C(CNC(=O)c1ccco1)N=Nc1c(O)[nH]c2ccc([N+](=O)[O-])cc12	14.9%	6.4	0.3	?	8.0%	6.9%
O=[N+]([O-])c1cccnc1N1CCC(c2cc(-c3ccc(Cl)cc3Cl)n[nH]2)CC1	i	2.8	-0.1	-22.4%	-0.7%	5.01µM*
COc1ccc(-c2nn(-c3ccccc3)cc2C(=O)Nc2ccccc2OC)cc1	-12.8%	43.9*	-1.7	5.4%	2.2%	6.4%
COc1ccc(CCNC(=O)c2cc(-c3ccccc3)nc3ccccc23)cc1OC	i	-19.5	-0.8	-2.4%	17.2%	18.8%
O=C(CCN1CCN(c2ccccc2F)CC1)Nc1ccccc1Cl	i	-16.5	-0.6	25.5%	6.1%	-2.6%
COc1ccc(C(=O)Nc2ncc(C)s2)cc1S(=O)(=O)N1CCOCC1	-14.8%	31.6*	2.0	-9.5%	25.8%	2.9%
CC(C)c1ccc2[nH]c3nc(SCC(=O)NC4CC4)nnc3c2c1	i	0.6	-0.1	-0.3%	7.0%	6.6%
CCOc1ccccc1N=NC1C(=O)N(C(N)=S)N=C1C (stereo not given)	-8.5%	4.2	0.1	?	-1.8%	0.891µM*
O=C(Nc1nc2c(s1)CN(Cc1ccccc1)CC2)c1cccc(S(=O)(=O)N2CCc3ccccc32)c1	?	-5.2	45.8*	188.7%	-1.7%	1.0%
O=C(COC(=O)c1c2c(nc3ccccc13)/C(=C\c1cccs1)CCC2)Nc1ccccc1	-7.4%	-0.1	1.1	71.8%	-3.4%	0.0%
CCOC(=O)C1=CN(Cc2cccc(F)c2)S(=O)(=O)N(C)C1c1ccc2ccccc2c1 (stereo not given)	-9.8%	/	/	-16.5%	1.9%	?
COc1ccccc1NC(=O)Nc1ccc(C(=O)N2CCCCC2)cc1	-5.9%	-1.4	0.0	-13.7%	8.5%	8.91µM*
CC(=O)Nc1ccc(NC(=O)c2ccc(NS(=O)(=O)c3cc(C(C)(C)C)ccc3C)cc2)cc1	-19.7%	-0.9	-0.5	-6.9%	2.8%	-18.7%
O=C(OCc1ccccc1)N(CCF)c1cn(Cc2ccccc2)c(=O)n(Cc2ccccc2)c1=O	-17.8%	/	/	-3.3%	17.8%	10µM*
Cc1ccc(S(=O)(=O)N(CC(=O)Nc2ccccc2C(=O)O)c2cccc(Cl)c2C)cc1	-4.4%	0.5	0.1	-16.4%	-9.6%	8.91µM*
CCC(CO)Oc1cc(NC(=O)c2ccc([N+](=O)[O-])cc2)c2ncn(C(C)C)c2c1 (stereo not given)	-12.0%	/	/	5.6%	-3.8%	3.2%
Cc1ccc(CN2CCCC(CO)(Cc3ccccc3C)C2)s1 (stereo not given)	-7.2%	-4.1	0.7	?	8.4%	8.91µM*
COc1ccccc1C(=O)NC(=S)/C=C1/N(C)c2ccccc2C1(C)C	-93.1%	-0.9	0.2	-27.0%	-2.3%	?
SMILES	PTHR1 agonist	TRHR PAM	TRHR ag	GLP1R cytotox	GLP1R ag	GLP1R inv ag
CCOc1ccc(NCc2nc3ccccc3n2CCOc2ccccc2)cc1	-16.1%	11.4	-1.3	-2.3%	0.9%	?
O=c1c2cnn(-c3ccccc3)c2nc(-c2cccs2)n1-c1cccc(Cl)c1	-36.3%	-6.0	0.8	-5.2%	5.0%	8.91µM*
CCN(CC)c1nc2ccccc2n(Cc2cccc(OC)c2)c1=O	-16.2%	1.7	0.5	6.5%	18.2%	3.55µM*
Cc1ccc(S(=O)(=O)/C(C#N)=C/c2c(N3CCOCC3)nc3ccccn3c2=O)cc1	-20.7%	-6.8	1.6	-16.2%	-0.9%	10.1%
O=C(CSc1nc2ncc(Br)cc2[nH]1)Nc1ccc2c(c1)OCO2	-28.5%	-3.8	-0.8	-5.2%	15.9%	24.1%
N#CC1=C(N)Oc2cc(O)ccc2C1c1cccnc1 (stereo not given)	-4.2%	7.3	0.1	1.3%	7.8%	4.4%
COc1ccc(CN2C(=O)C(CC(=O)NC3CC3)CC(C(=O)N3CCOCC3)=C2C)cc1 (stereo not given)	-15.6%	/	/	-1.6%	-1.4%	18.6%
Cc1n[nH]c(=S)n1/N=C/c1ccccc1OCc1ccc(Cl)cc1Cl	-0.3%	1.7	-1.4	-7.3%[1.53 µM]	14.0%	12.7%
CCCCn1c(N)c(N(CCOC)C(=O)CN(C)CC(=O)Nc2ccc(Cl)c(Cl)c2)c(=O)[nH]c1=O	50.1µM*	/	/	-7.2%	-2.9%	?
O=S(=O)(c1cccc(Cl)c1Cl)N1CCN(C(=S)NCCCN2CCOCC2)CC1	-91.2%	-4.2	1.2	1.0%	5.3%	7.08µM*
COc1ccc(O)c(-c2[nH]ncc2C(=O)c2ccccc2C)c1	-20.7%[57.5 µM]	-11.8	-0.1	8.3%	2.7%	-9.7%
O=C(Nc1ccc2c(c1)OCCO2)c1cccc(Cl)c1Cl	-21.3%	-4.1	-1.1	-12.3%	-2.2%	11.2µM*
O=C1CN(C(=O)COC(=O)CCSc2ccccc2Cl)c2ccccc2N1	-53.6%	33.2*	-1.5	-3.3%	-1.1%	0.6%
CC(=O)c1c(C)[nH]c(C(=O)Nc2ccc(Cl)cc2)c1C	-24.0%	36.0*	-1.1	-3.1%	5.4%	?
